Structures are written as SMILES.

The test is described as follows: qHTS profiling of inhibitors of Plasmodium falciparum (DD2) proliferation (acoustic dispense). As to conditions: P. falciparum Dd2 in erythrocytes, SYBR Green DNA, 72 h; at 49.8 µM (top of the series) unless noted. (In qHTS, concentration-response curves come from the screen itself.)
As for `Cn1cc(C2=C(c3c4n(c5ccccc35)CCC(CN)C4)C(=O)NC2=O)c2ccccc21` (configuration not stated), the parasite growth, lower = inhibition was determined as 2.27%.

For the molecule `CC1(C)N=C(N)N=C(N)N1c1ccc(Cl)cc1`, the parasite growth, lower = inhibition amounted to 3.98%. For `COc1cc2nc(N3CCCN(C)CC3)nc(NC3CCN(Cc4ccccc4)CC3)c2cc1OC`, the parasite growth, lower = inhibition is -0.574%. For the molecule `CC[C@@]1([C@@H]2O[C@@H]([C@H]3O[C@@](O)(CO)[C@H](C)C[C@H]3C)C[C@H]2C)CC[C@H]([C@]2(C)CC[C@]3(C[C@H](O)[C@@H](C)[C@@H]([C@@H](C)[C@@H](OC)[C@H](C)C(=O)O)O3)O2)O1`, the parasite growth, lower = inhibition is -0.231% [at 23.2 µM].

Consider `C[C@H]1Cc2c([nH]c3cc(Cl)c(F)cc23)[C@@]2(N1)C(=O)Nc1ccc(Cl)cc12`, for which the parasite growth, lower = inhibition was -0.794%. Consider `CC(C=CC(=O)NO)=C[C@@H](C)C(=O)c1ccc(N(C)C)cc1`, for which the parasite growth, lower = inhibition was -0.545%. The figure for `C[C@@H]1CCC2[C@@H](C)[C@@H](O)O[C@@H]3O[C@@]4(C)CC[C@@H]1[C@@]23OO4` (some centres not stated) is -0.395%; for `C[C@H]1c2cccc(O)c2C(O)=C2C(=O)[C@]3(O)C(O)=C(C(N)=O)C(=O)[C@@H](N(C)C)[C@@H]3[C@@H](O)[C@@H]21` it is 1.85%. The figure for `CS(=O)(=O)CCNCc1ccc(-c2ccc3ncnc(Nc4ccc(OCc5cccc(F)c5)c(Cl)c4)c3c2)o1` is 5.58%; for `CCCCN(CCCC)CC(O)c1cc(Cl)cc2c1-c1ccc(Cl)cc1C2=Cc1ccc(Cl)cc1` (configuration not stated) it is -0.158%. In the case of `C#Cc1cccc(Nc2ncnc3cc(OC)c(OCCCCCCC(=O)NO)cc23)c1` it was -0.648%. On to `CC(C)Oc1cc(Nc2nc(N[C@@H](C)c3ccc(F)cn3)ncc2Cl)[nH]n1`, for which the parasite growth, lower = inhibition was 3.28%. Consider `CCCCN(CCCC)CCC(O)c1cc2c(Cl)cc(Cl)cc2c2cc(C(F)(F)F)ccc12` (configuration not stated), for which the parasite growth, lower = inhibition is -0.281% [at 23.2 µM]. For the molecule `COc1ccc2nc3cc(Cl)ccc3c(Nc3cc(CN4CCCC4)c(O)c(CN4CCCC4)c3)c2n1`, the parasite growth, lower = inhibition stood at 0.653%. The figure for `CC(Sc1nc2ccccc2[nH]1)C(=O)NN=Cc1cc(Br)ccc1O` (configuration not stated) is 99.5% [at 4.15 µM]; for `C=CCn1c(=O)c2cnc(Nc3ccc(N4CCN(C)CC4)cc3)nc2n1-c1cccc(C(C)(C)O)n1` it is -0.0983%. The figure for `CCN[C@H]1C[C@H](C)S(=O)(=O)c2sc(S(N)(=O)=O)cc21` is 0.306%. As for `CC(C)N=C(N)N=C(N)Nc1ccc(Cl)cc1`, the parasite growth, lower = inhibition is -0.338%. The figure for `COc1ccc2cc3[n+](cc2c1OC)CCc1cc2c(cc1-3)OCO2` is -0.889%. The figure for `COc1ccc(-c2nc(N3CCOCC3)c3sc(CN(C)c4ncc(C(=O)NO)cn4)cc3n2)cn1` is 0.651%. On to `CCOC(=O)[C@H](CCc1ccccc1)N[C@H]1CS[C@H](c2cccs2)CN(CC(=O)O)C1=O`, for which the parasite growth, lower = inhibition was 61.3%. Turning to `CC1(CN2CCC(n3c(=O)[nH]c4ccccc43)CC2)OCc2ccccc2-n2cccc21` (configuration not stated), the parasite growth, lower = inhibition was 12.6%. The figure for `Cn1c(=O)n(-c2ccc(C(C)(C)C#N)cc2)c2c3cc(-c4cnc5ccccc5c4)ccc3ncc21` is 1%.

In the case of `CSc1cccc(Nc2ncc3cc(-c4c(Cl)cccc4Cl)c(=O)n(C)c3n2)c1`, the parasite growth, lower = inhibition was determined as 3.85%. The figure for `COc1ncnc(NS(=O)(=O)c2ccc(N)cc2)c1OC` is 114%; for `COC(=O)[C@]12CCC(C)(C)C[C@@H]1[C@@H]1C(=O)C=C3[C@@]4(C)C=C(C#N)C(=O)C(C)(C)[C@@H]4CC[C@@]3(C)[C@]1(C)CC2` it is 23.1%. In the case of `CN[C@@H](C)C(=O)N[C@H]1CCCC[C@H]2CC[C@@H](C(=O)N[C@@H](c3ccccc3)c3cn(CCCCc4ccc(CCCCn5cc([C@@H](NC(=O)[C@@H]6CC[C@@H]7CCCC[C@H](NC(=O)[C@H](C)NC)C(=O)N76)c6ccccc6)nn5)cc4)nn3)N2C1=O` it was 0.728%.
